This note sets out measurements from PubChem BioAssay.

A number with no mark means an inactive call. Activity calls are given as the source filed them.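 The calls were made as follows: active = thallium flux through the channel raised or lowered by more than 3 SD from vehicle-only wells, actives on both sides; inactive = the rest.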

Holding throughout (experiment): modulators of BK channel variants, profiling panel, selectivity assay, cell-based, U2OS BacMam, thallium flux, beta subunits (AID 1259406);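 also: initial slope of Thallos dye fluorescence rise after thallium is added; log ratio against the mean of 0.3% DMSO vehicle wells on the same plate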
The subject of assay [1] is F380Y. The settings on record: at 30 µM.
Assay [2] relates to F380Y/beta1. The settings on record: at 30 µM.
Assay [3] relates to F380Y/beta2Delta. The settings on record: at 30 µM.
Assay [4] has as its system F380Y/beta4. Conditions: at 30 µM.
Assay [5] deals with Calcium-activated potassium channel subunit alpha-1 (Homo sapiens) + Leucine-rich repeat-containing protein 26 (Homo sapiens) (UniProt Q12791+Q2I0M4). The settings on record: F380Y/Slo1WT/gamma1, at 30 µM.
Chain of Calcium-activated potassium channel subunit alpha-1 (Homo sapiens) + Leucine-rich repeat-containing protein 26 (Homo sapiens) (Q2I0M4 whole entry, looked up, one chain of several): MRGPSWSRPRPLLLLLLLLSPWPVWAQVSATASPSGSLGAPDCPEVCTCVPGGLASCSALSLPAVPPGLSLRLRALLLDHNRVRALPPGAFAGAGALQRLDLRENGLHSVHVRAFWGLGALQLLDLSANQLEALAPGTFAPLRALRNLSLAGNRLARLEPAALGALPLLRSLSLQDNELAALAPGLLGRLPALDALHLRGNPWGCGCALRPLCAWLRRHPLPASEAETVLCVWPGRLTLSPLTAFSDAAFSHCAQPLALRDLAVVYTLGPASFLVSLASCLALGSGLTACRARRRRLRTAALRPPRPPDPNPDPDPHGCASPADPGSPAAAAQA
Assay [6] deals with R275C. Conditions: at 30 µM.
Assay [7] relates to R275C/beta1. The settings on record: at 30 µM.
The subject of assay [8] is R275C/beta2Delta. Conditions: at 30 µM.
For assay [9], the system named is R275C/beta4. Conditions: at 30 µM.
Assay [10] relates to R275C/Slo1WT/beta2. The settings on record: at 30 µM.

On to `CS(=O)(=O)Nc1ccc(N2CCN(c3ccc(C(F)(F)F)cn3)CC2)nc1`, for which the log fold change Tl+ flux in assay [1] is 0.0216; in assay [2] it was 0.0253; in assay [3], 0.0364; in assay [4], 0.0379; in assay [5] it was 0.0373; in [6], 0.0255. Also, the log fold change Tl+ flux in assay [7] is 0.0101; in [8] it was 0.0279; in [9], 0.0149; in [10], 0.0171.

As for `COC(=O)c1cncc(Br)c1`, the log fold change Tl+ flux is -0.0118 in [1]; 0.012 in [2]; 0.0106 in [3]; -0.0443 in assay [4]; -0.0357 in [5]; -0.0441 in assay [6]. Further, the log fold change Tl+ flux is -0.0547 in assay [7], -0.0215 in [8], -0.021 in assay [9] and -0.0413 in [10].

As for `O=C(O)CCSc1ccc2ccccc2c1`, the log fold change Tl+ flux in assay [1] is -0.00784; in [2], 0.0347; in [3], -0.0447; in assay [4], 0.0271; in [5], -0.000304; in assay [6] it was 0.0461. Besides, the log fold change Tl+ flux in assay [7] is 0.0425; in [8] it was -0.00975; in assay [9], -0.0121; in assay [10], 0.000781.

In the case of `CN(C)C=Nc1cc(Cl)c(-n2cccc2)cc1Oc1ccc(Cl)cc1`, the log fold change Tl+ flux in assay [1] was 0.0245; in assay [2], 0.0128; in assay [3] it was -0.0305; in assay [4], -0.016; in [5], 0.0223; in assay [6] it was -0.0532. Further, the log fold change Tl+ flux in [7] is -0.0556; in assay [8] it was -0.0155; in assay [9], -0.0061; in assay [10], -0.0144.

Turning to `Cc1nn(C)c2ncc(C(N)=O)c(Oc3ccc(Cl)cc3)c12`, the log fold change Tl+ flux in [1] was -0.00628; in assay [2] it was -0.0132; in assay [3] it was 0.0115; in assay [4] it was 0.049; in assay [5], 0.0214; in [6] it was -0.017. Further, the log fold change Tl+ flux was 0.00427 in assay [7], 0.0253 in [8], -0.0279 in [9] and -0.0474 in [10].

As for `CSc1nc(N)nc(-c2cccs2)n1`, the log fold change Tl+ flux in [1] is 0.02; in assay [2], 0.0489; in assay [3] it was 0.0165; in assay [4] it was 0.0265; in assay [5], 0.0393; in assay [6], -0.0182. The log fold change Tl+ flux was 0.00143 in assay [7], 0.042 in assay [8], 0.0144 in assay [9] and 0.0475 in assay [10].

With `CN(Cc1nnc(-c2ccc3ccccc3c2)o1)c1nnc(C(F)(F)F)s1`, the log fold change Tl+ flux was 0.00202 in [1]; 0.0221 in assay [2]; 0.0123 in assay [3]; -0.0118 in assay [4]; -0.0041 in assay [5]; 4.3e-05 in assay [6]. Further, the log fold change Tl+ flux in [7] was -0.0299; in [8], -0.000282; in assay [9], -0.0251; in [10], 0.0181.

On to `Cc1ccc(S(=O)(=O)N2Cc3ccccc3C(C)CC23CCCCC3)cc1` (stereo not given), for which the log fold change Tl+ flux in [1] was -0.0732; in assay [2], -0.033; in [3], -0.0539; in assay [4], -0.175 (active); in assay [5] it was -0.0898; in assay [6], -0.0799 (active). Further, the log fold change Tl+ flux is -0.119 (active) in assay [7], -0.0411 in assay [8], -0.0534 in assay [9] and 0.009 in assay [10].

Turning to `COc1cc(C(=O)Nc2ccccc2C(=O)NCCc2ccccn2)cc(OC)c1OC`, the log fold change Tl+ flux in assay [1] is 7.8e-05; in [2], 0.0128; in [3] it was 0.0219; in [4], 0.0635; in assay [5], 0.037; in [6], 0.0306. The log fold change Tl+ flux in assay [7] was 0.0367; in assay [8], 0.0116; in assay [9], -0.0253; in assay [10], 0.0509.

As for `CC1(C)CCc2cc(C=NNC(=O)c3cccc(Cl)c3Cl)ccc2O1`, the log fold change Tl+ flux in assay [1] was -0.00742; in assay [2], 0.0223; in assay [3] it was -0.00817; in assay [4], 0.0599; in assay [5], 0.0181; in assay [6] it was -0.00408. The log fold change Tl+ flux was 0.0163 in assay [7], -0.000312 in assay [8], -0.0646 in [9] and 0.00986 in assay [10].

As for `C#CC1(NC(=O)c2ccc(-c3ccc(CC)cc3)cc2)CCCCC1`, the log fold change Tl+ flux in [1] is 0.0109; in assay [2], 0.0082; in [3], 0.0141; in assay [4] it was 0.0366; in [5] it was 0.047; in assay [6], 0.0116. The log fold change Tl+ flux in assay [7] is -0.0162; in [8], -0.00151; in [9], 0.0306; in [10] it was -0.00603.

Regarding `CCOC(=O)CCSC1=NC(c2cccs2)C(C(=O)OCC)=C(C)N1` (stereo not given), the log fold change Tl+ flux in assay [1] was -0.00248; in assay [2], -0.0154; in [3] it was -0.0693; in assay [4] it was -0.0516; in [5], -0.0633; in assay [6], -0.0523. In addition, the log fold change Tl+ flux in assay [7] is -0.0288; in assay [8], -0.0824; in assay [9] it was -0.0154; in [10], -0.0325.

With `Cc1nc(C)c(C(=O)O)c(-c2ccsc2)c1C(=O)O`, the log fold change Tl+ flux in [1] was 0.00149; in assay [2] it was 0.0257; in assay [3], -0.0103; in assay [4], 0.0238; in [5], 0.0233; in assay [6], 0.0307. The log fold change Tl+ flux is 0.0388 in assay [7], -0.00263 in assay [8], 0.00868 in [9] and 0.0152 in assay [10].
